“And” between values parts separate entries of the source, which are not always exact repeats. Identical values can stand only once. Results filed as inconclusive are left out. A structure can be active in one record and inactive in another. The source made the active and inactive calls. Unless noted, the call rests on the fitted dose curve; in most records, active means well fitted curve in the direction sought with a large enough effect; inconclusive means small, poorly fitted or top-dose-only effect, or another doubt; inactive means no such curve, though single readings can be large; an effect the other way counts as inactive or inconclusive.
Key:
NIH3T3 = experiment: qHTS assay to identify novel small-molecules to repurpose for Merkel cell carcinoma treatment (AID 1296009); details: MCC and control cell lines, CellTiter-Glo viability, 72 h; further: nearly all actives have a fitted effect of over 60% in size; further: potency means the concentration at half of the fitted maximal effect
Outline: (§1)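 Cells were incubated with compound for 72 hr at 37 degree celsius before CellTiter-Glo addition. Luminescence was normalized with no-cell wells as full cytotoxicity and DMSO as baseline.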

UISO = experiment: as above; details: MCC and control cell lines, CellTiter-Glo viability, 72 h; series mostly up to 46 µM
Outline: as §1

WaGa = experiment: as above; details: MCC and control cell lines, CellTiter-Glo viability, 72 h; series mostly up to 46 µM
Outline: as §1

C33A = experiment: Primary qHTS to identify gynecologic anti-cancer compounds using libraries of approved drugs and bioactive compounds (AID 1345084); details: Gynecologic cancer cell panel viability, ATPlite luminescence, 48 h; series mostly up to 57.5 µM; further: nearly all actives have a fitted effect of over 55% in size; further: potency means the concentration at half of the fitted maximal effect
Outline: (§2)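 Luminescence from the ATPlite ATP-monitoring reagent indicates viable cell number; lower signal means cytotoxicity. Cells received compound 16 h after seeding and were exposed for 48 h across five concentrations.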

CAOV3 = experiment: as above; details: Gynecologic cancer cell panel viability, ATPlite luminescence, 48 h; series mostly up to 57.5 µM
Outline: as §2

CASKI = experiment: as above; details: Gynecologic cancer cell panel viability, ATPlite luminescence, 48 h; series mostly up to 57.5 µM
Outline: as §2

Es-2 = experiment: as above; details: Gynecologic cancer cell panel viability, ATPlite luminescence, 48 h; series mostly up to 57.5 µM
Outline: as §2

HeLa = experiment: as above; details: Gynecologic cancer cell panel viability, ATPlite luminescence, 48 h; series mostly up to 57.5 µM
Outline: as §2

Hek293T = experiment: as above; details: Gynecologic cancer cell panel viability, ATPlite luminescence, 48 h, control line for the selectivity index; series mostly up to 57.5 µM
Outline: as §2

JEG-3 = experiment: as above; details: Gynecologic cancer cell panel viability, ATPlite luminescence, 48 h; series mostly up to 57.5 µM
Outline: as §2

OV90 = experiment: as above; details: Gynecologic cancer cell panel viability, ATPlite luminescence, 48 h; series mostly up to 57.5 µM
Outline: as §2

PA-1 = experiment: as above; details: Gynecologic cancer cell panel viability, ATPlite luminescence, 48 h; series mostly up to 57.5 µM
Outline: as §2

SKOV3 = experiment: as above; details: Gynecologic cancer cell panel viability, ATPlite luminescence, 48 h; series mostly up to 57.5 µM
Outline: as §2

Tov-21-G = experiment: as above; details: Gynecologic cancer cell panel viability, ATPlite luminescence, 48 h; series mostly up to 57.5 µM
Outline: as §2

Tov112D = experiment: as above; details: Gynecologic cancer cell panel viability, ATPlite luminescence, 48 h; series mostly up to 57.5 µM
Outline: as §2

[1] = Drug repurposing screens with cells derived from glioblastoma tumor samples (AID 1345199); details: GBM patient neurospheres viability, ATP luminescence, 48 h; further: nearly all actives have a fitted effect of over 40% in size; further: potency means the concentration at half of the fitted maximal effect; on activity, negative = cell killing: on the % scale 0 is the no-effect control and ±100 the full control effect
Outline: (§3)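 Four patient lines of CD133+ GBM neurospheres were screened at several concentrations; hits were retested in those lines plus three slower-growing GBM lines, using 48-hour treatment and ATP-based viability.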

astro = experiment: as above; details: viability, ATP luminescence, 48 h; series mostly up to 45.9 µM
Outline: as §3

[2] = target: Nuclear receptor subfamily 1 group I member 2 (Rattus norvegicus) (UniProt Q9R1A7); experiment: qHTS assay for small molecule activators of the rat pregnane X receptor (rPXR) signaling pathway (AID 651751; call rule not given here; further: 0% is about no effect); details: rPXR reporter cells, luciferase (One-Glo), 24 h
Nuclear receptor subfamily 1 group I member 2 (Rattus norvegicus), sequence (Q9R1A7 whole entry, looked up): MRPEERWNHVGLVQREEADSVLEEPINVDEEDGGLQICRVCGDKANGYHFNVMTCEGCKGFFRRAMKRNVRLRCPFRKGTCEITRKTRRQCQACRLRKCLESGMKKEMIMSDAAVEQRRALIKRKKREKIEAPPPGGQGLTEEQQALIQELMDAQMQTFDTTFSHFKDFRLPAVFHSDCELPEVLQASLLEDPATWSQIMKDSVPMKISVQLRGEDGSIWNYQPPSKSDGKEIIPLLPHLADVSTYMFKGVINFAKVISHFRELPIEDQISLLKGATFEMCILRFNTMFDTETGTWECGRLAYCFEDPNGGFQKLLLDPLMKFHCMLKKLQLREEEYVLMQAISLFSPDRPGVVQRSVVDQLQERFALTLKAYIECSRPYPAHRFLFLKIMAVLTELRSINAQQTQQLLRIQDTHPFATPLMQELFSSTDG

[3] = qHTS assay to identify inhibitors of the type 1 interferon - major histocompatibility complex class I in skeletal muscle: Counter screen cell viability and HiBit confirmation (AID 1347412); details: iHSKM muscle cells + IFN-b, HiBiT or CellTiter-Glo, 24 h; Potency: HiBiT; Viability, at 45.9 µM (top of the series); further: potency means the concentration at half of the fitted maximal effect; nearly all actives have a fitted effect of over 60% in size
Outline: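 HLA-B*08:01–HiBiT knock-in immortalized human myoblasts (C25cl48) stimulated with 4.0 ng/ml human IFN-beta and dosed with compound in a 12-point 1:3 titration (top final 46 uM). After 24 hrs at 37 C, HiBiT lytic luminescence or CellTiter Glo ATP read out.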

[4] = qHTS assay for small molecule activators of the human pregnane X receptor (PXR) signaling pathway (AID 720659; call rule not given here; further: 0% is about no effect)
[5] = at 44.8 µM (top of the series) unless noted
[6] = at 45.9 µM (top of the series), tumour line B
[7] = at 45.9 µM (top of the series), tumour line D
[8] = at 46 µM (top of the series), tumour line A

O=C(NC(O)C(Cl)(Cl)Cl)NC(O)C(Cl)(Cl)Cl (stereo not drawn)
inactive: outcome (NIH3T3; [5]) | Potency (UISO) | Potency (WaGa) | Potency (C33A) | Potency (CAOV3) | Potency (CASKI) | Potency (Es-2) | Potency (HeLa) | Potency (Hek293T) | Potency (JEG-3) | Potency (OV90) | Potency (PA-1) | Potency (SKOV3) | Potency (Tov-21-G) | Potency (Tov112D) | activity, negative = cell killing [1, 6] -10.4% | activity, negative = cell killing [1, 7] 2.45% | activity, negative = cell killing [1, 8] -14.7%

CCC(C(N)=O)N1CCCC1=O (stereo not drawn)
inactive: outcome (NIH3T3; [5]) | Potency (UISO) | Potency (WaGa) | Potency (C33A) | Potency (CAOV3) | Potency (CASKI) | Potency (Es-2) | Potency (HeLa) | Potency (Hek293T) | Potency (JEG-3) | Potency (OV90) | Potency (PA-1) | Potency (Tov-21-G) | Potency (Tov112D) | activity, negative = cell killing [1, 6] -7.31% | activity, negative = cell killing [1, 7] -6.8% | activity, negative = cell killing [1, 8] -24.9% | Potency (astro)

CC(C)(C)CC(C)(C)c1ccc(O)cc1
active: Potency (WaGa) 34.4 µM | Potency ([1]; tumour line B) 44700 nM | Potency ([1]; tumour line D) 63100 nM
inactive: outcome (NIH3T3; [5]) | Potency (UISO) | Potency (C33A) | Potency (CAOV3) | Potency (CASKI) | Potency (Es-2) | Potency (HeLa) | Potency (Hek293T) | Potency (JEG-3) | Potency (OV90) | Potency (PA-1) | Potency (SKOV3) | Potency (Tov-21-G) | Potency (Tov112D) | activity, negative = cell killing [1, 7] -15% | max response [2] -11.1%

CC1OC(C)OC(C)O1 (stereo not drawn)
inactive: outcome (NIH3T3; [5]) | Potency (UISO) | Potency (WaGa) | Potency (C33A) | Potency (CAOV3) | Potency (CASKI) | Potency (Es-2) | Potency (HeLa) | Potency (Hek293T) | Potency (JEG-3) | Potency (OV90) | Potency (PA-1) | Potency (SKOV3) | Potency (Tov-21-G) | Potency (Tov112D) | activity, negative = cell killing [1, 6] 0.183% and 0.957% | activity, negative = cell killing [1, 7] -11.1% and -5.15% | activity, negative = cell killing [1, 8] -20.8% and 1.27%

CN1C(=S)CN=C(c2ccccc2)c2cc(Cl)ccc21
inactive: outcome (NIH3T3; [5]) | Potency (UISO) | Potency (WaGa) | Potency (C33A) | Potency (CAOV3) | Potency (CASKI) | Potency (Es-2) | Potency (HeLa) | Potency (Hek293T) | Potency (JEG-3) | Potency (OV90) | Potency (PA-1) | Potency (SKOV3) | Potency (Tov-21-G) | Potency (Tov112D) | activity, negative = cell killing [1, 6] -24.8% | activity, negative = cell killing [1, 7] -20.4%

CC[N+]1(C)CCCC(OC(=O)C(O)(c2ccccc2)c2ccccc2)C1 (stereo not drawn)
inactive: outcome (NIH3T3; [5]) | Potency (UISO) | Potency (WaGa) | Potency (C33A) | Potency (CAOV3) | Potency (CASKI) | Potency (Es-2) | Potency (HeLa) | Potency (Hek293T) | Potency (JEG-3) | Potency (PA-1) | Potency (SKOV3) | Potency (Tov-21-G) | Potency (Tov112D) | activity, negative = cell killing [1, 6] -10.4% | activity, negative = cell killing [1, 7] -8.99%

C[C@@H]1O[C@@H](O[C@H]2C[C@@H](O)[C@]3(CO)[C@H]4[C@H](O)C[C@]5(C)[C@@H](C6=CC(=O)OC6)CC[C@]5(O)[C@@H]4CC[C@]3(O)C2)[C@H](O)[C@H](O)[C@H]1O
inactive: outcome (NIH3T3; at 17.4 µM (top of the series)) | outcome (NIH3T3; at 44.8 µM (top of the series)) | max response [2] 0.133% | outcome [4]
active: Potency (UISO) 83.3 nM and 59.6 nM | Potency (WaGa) 66.2 nM and 59.6 nM | Potency (C33A) 100 nM and 126 nM | Potency (CAOV3) 251 nM and 199 nM | Potency (CASKI) 562 nM and 794 nM | Potency (Es-2) 316 nM and 141 nM | Potency (HeLa) 224 nM and 158 nM | Potency (Hek293T) 282 nM and 178 nM | Potency (JEG-3) 355 nM | Potency (OV90) 447 nM and 794 nM | Potency (PA-1) 316 nM and 141 nM | Potency (SKOV3) 251 nM and 158 nM | Potency (Tov-21-G) 251 nM and 141 nM | Potency (Tov112D) 89.1 nM and 100 nM | Potency ([1]; tumour line A) 158 nM | Potency ([1]; tumour line B) 112 nM | Potency ([1]; tumour line D) 398 nM | Potency (astro) 316 nM and 89.1 nM | Potency [3] 70.1 nM and 55.7 nM

CNCC(O)c1ccc(O)cc1 (stereo not drawn)
inactive: outcome (NIH3T3; [5]) | Potency (UISO) | Potency (WaGa) | Potency (C33A) | Potency (CAOV3) | Potency (CASKI) | Potency (Es-2) | Potency (HeLa) | Potency (Hek293T) | Potency (OV90) | Potency (PA-1) | Potency (SKOV3) | Potency (Tov-21-G) | Potency (Tov112D) | activity, negative = cell killing ([1]; at 21.2 µM (top of the series), tumour line B) 9.4% | activity, negative = cell killing ([1]; at 21.2 µM (top of the series), tumour line D) 0.215% | activity, negative = cell killing ([1]; at 21.3 µM (top of the series), tumour line A) -26.2% | Potency (astro) | max response [2] -0.194% | outcome [4]

O=C(O)c1ccc2[nH]cc(CCCCN3CC=C(c4ccccc4)CC3)c2c1
inactive: outcome (NIH3T3; [5]) | Potency (UISO) | Potency (WaGa) | Potency (C33A) | Potency (CAOV3) | Potency (CASKI) | Potency (Es-2) | Potency (HeLa) | Potency (Hek293T) | Potency (OV90) | Potency (PA-1) | Potency (SKOV3) | Potency (Tov-21-G) | Potency (Tov112D) | activity, negative = cell killing [1, 6] -0.385% | activity, negative = cell killing [1, 7] -15.3% | Potency (astro)

NCCc1cc(O)c(O)cc1O
inactive: outcome (NIH3T3; [5]) | Potency (UISO) | Potency (WaGa) | Potency (C33A) | Potency (CAOV3) | Potency (CASKI) | Potency (Es-2) | Potency (HeLa) | Potency (Hek293T) | Potency (JEG-3) | Potency (OV90) | Potency (PA-1) | Potency (SKOV3) | Potency (Tov-21-G) | Potency (Tov112D) | activity, negative = cell killing [1, 6] -19% | activity, negative = cell killing [1, 7] -22%

Oc1cccc2cccnc12
10.9 µM (active) and inactive: Potency (UISO)
38.6 µM (active) and inactive: Potency (WaGa)
inactive: Potency (C33A) | Potency (CAOV3) | Potency (CASKI) | Potency (Es-2) | Potency (HeLa) | Potency (Hek293T) | Potency (JEG-3) | Potency (OV90) | Potency (PA-1) | Potency (SKOV3) | Potency (Tov-21-G) | Potency (Tov112D) | activity, negative = cell killing [1, 6] -22.3% | activity, negative = cell killing [1, 7] -9.58% | outcome [4]

OCCOc1ccccc1
inactive: Potency (UISO) | Potency (WaGa) | Potency (C33A) | Potency (CAOV3) | Potency (CASKI) | Potency (Es-2) | Potency (HeLa) | Potency (Hek293T) | Potency (JEG-3) | Potency (OV90) | Potency (PA-1) | Potency (SKOV3) | Potency (Tov-21-G) | Potency (Tov112D) | activity, negative = cell killing [1, 6] 3.03% and -11.2% | activity, negative = cell killing [1, 7] -21.5% and 1.35% | activity, negative = cell killing [1, 8] -19.1% | outcome [4]
